Assay outcomes as filed in PubChem.
SENP7 inh: inhibitors of human SENP7 protease | recombinant SENP7, Z-RLRGG-aminoluciferin luminescence, 40 min | Q9BQF6 | hit rate 1.5% among 330,000 | inhibition, % at 5 µM;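 active = inhibition above about 50% at the single test dose, limit read from the data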;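 note: plate controls were DMSO with enzyme for no effect and no enzyme buffer wells for full effect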
C8 TRAIL sens: sensitizes caspase-8 expressing cells to TRAIL; NB7+C8 cells + TRAIL, ATPlite viability luminescence; hit rate 1% among 360,000; AID 624354; inhibition (viability loss, TRAIL sensitization), % at 10 µM;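 active = compounds causing at least 50% loss of cell viability in the single-dose screen, relative to plate controls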
SENP8 block-1: SENP8 (human) protease inhibition. recombinant SENP8, Nedd8 substrate fluorescence. inhibition, % at 20 µM. hit rate 0.64% among 360,000. AID 602440; in the data active = inhibition mostly above about 40%, no sharp cut-off; inactive = mostly below about 27%
Target sequence (Q96LD8 whole entry, looked up): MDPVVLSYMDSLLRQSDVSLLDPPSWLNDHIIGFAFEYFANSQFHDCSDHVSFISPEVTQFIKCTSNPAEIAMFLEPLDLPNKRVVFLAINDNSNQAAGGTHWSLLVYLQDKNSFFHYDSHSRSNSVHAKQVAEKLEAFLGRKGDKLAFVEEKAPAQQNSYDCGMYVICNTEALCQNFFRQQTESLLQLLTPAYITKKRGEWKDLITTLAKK
PPC-1+TRAIL kill: compounds killing PPC-1 cancer cells with TRAIL present (potentiator screen, no TRAIL-free arm); PPC-1 cells + TRAIL, ATPLite viability luminescence; cell killing (% activity), % at 4 µM or 5 µM; hit rate 0.41% among 220,000; AID 1443;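 active = cell killing above 50% in the first pass at 4 µM, then a duplicate retest at 5 µM averaging 50% or more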;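 note: plate controls were cells with TRAIL plus DMSO for no effect and medium-only wells lacking cells for full effect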
SENP6 block: inhibitors of human SENP6 protease | AID 2599 | hit rate 1.8% among 330,000 | Q9GZR1 | inhibition, % at 10 µM | Recombinant SENP6 catalytic domain, aminoluciferin luminescence;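 active = inhibition above about 50% at the single tested dose, limit read from the data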;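 note: plate controls were DMSO wells with enzyme for no effect and DMSO wells lacking enzyme for full effect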
SENP8 block-2: blocks the human protease SENP8 | Q96LD8 | purified SENP8, Z-RLRGG-aminoluciferin cleavage, luminescence | inhibition, % at 10 µM | hit rate 1.2% among 330,000 | AID 2540; in the data active = inhibition above about 50%
SENP8 inh conf: confirmation of human SENP8 protease inhibitors | shares compounds with SENP8 block-1 | purified SENP8, Nedd8-AMC/pro-Nedd8 cleavage fluorescence, 30 min | inhibition, % at 25 µM | hit rate 15% among 1,400; in the data active = inhibition mostly above about 39%, no sharp cut-off; inactive = mostly below about 34%
* marks the source's active call; other numbers are inactive results; · = not tested or not shown; ! = repeats disagree. Sampled rows, rich in hits. Any-hit rate of the full collection: about 3%.

SMILES | SENP7 inh | C8 TRAIL sens | SENP8 block-1 | PPC-1+TRAIL kill | SENP6 block | SENP8 block-2 | SENP8 inh conf
CCOc1ccc(OCCC(=O)OCC(=O)N2CCN(S(=O)(=O)c3ccc(C)cc3C)CC2)cc1 | · | 0 | 0 | · | · | · | ·
CCN(CC)CCNc1ncnc2c1[nH]c1ccc(OC)cc12 | 5 | · | · | · | -16 | 4 | ·
CC(=O)Oc1cccc(N2C(=O)c3ccc(C(=O)O)cc3C2=O)c1 | 39 | -10 | 2 | 13 | 43 | -11 | ·
Cc1ccc(/C=N/N2C(=S)SC(C)(C)C2N(O)C(=O)Nc2ccc([N+](=O)[O-])cc2)cc1 (stereo not drawn) | 1 | 14 | 40* | 17 | -8 | -1 | 6
COC(=O)c1cc(=O)nc(NN=C2c3ccccc3-c3ccccc32)s1 | · | 1 | 38* | · | · | · | 25
O=C(Cn1c(=O)n(CCC(=O)N2CCc3ccccc3C2)c(=O)c2ccccc21)NCC1CCCO1 (stereo not drawn) | · | -12 | 62* | 5 | · | · | 16
Cc1noc(C)c1C(=O)N1CCN(c2ccc(OCc3ccccc3)cc2)CC1 | -1 | 0 | 9 | -13 | 4 | -7 | ·
CC(Nc1c([N+](=O)[O-])c(=O)oc2ccccc12)C(Cl)c1ccccc1 (stereo not drawn) | 4 | 14 | 52* | -9 | -13 | 2 | 11
O=S(=O)(c1ccccc1C(F)(F)F)N1C=CC(C(F)(F)F)=NCC1 | · | 13 | 41* | 10 | · | · | 8
Nc1scc2c(C(=O)O)nn(-c3ccccc3)c(=O)c12 | 6 | -12 | 40* | · | -17 | 12 | 20
O=C(NCc1ccc2c(c1)OCO2)c1ccc(CN2CCc3ccccc3C2)cc1 | 5 | -2 | 42* | 20 | -17 | 0 | 13
Cc1ccc(Nc2cc(C)c(O)c(C)c2)cc1 | 8 | 7 | 48* | · | 8 | 2 | 67*
CC(C)NC(=O)N(C)C[C@@H]1OCc2cn(nn2)CCCC(=O)N([C@H](C)CO)C[C@H]1C | · | -21 | -5 | · | · | · | ·
COCCNC(=O)c1cc2nc3c(c(C(F)(F)F)n2n1)CCc1ccccc1-3 | -8 | 0 | -428 | · | -14 | -7 | ·
O=C(Nc1ccc(N2CCCCC2)cc1)c1ccc2ccccc2n1 | 39 | 42 | 40* | 45 | 38 | 31 | 15
O=C(Nc1nc2ccccc2[nH]1)c1cccc([N+](=O)[O-])c1 | 26 | 16 | 5 | 24 | 2 | -13 | ·
CCSc1nnc(NC(NC(=O)c2ccco2)(C(F)(F)F)C(F)(F)F)s1 | -1 | -4 | 41* | 12 | 11 | 3 | 28
O=C(c1cc(COc2ccc(F)c(F)c2)on1)N1CCN(C/C=C/c2ccccc2)CC1 | 2 | 11 | 11 | · | -9 | -5 | ·
CCOC(=O)c1[nH]c(C)c(C(=O)OCC(=O)N2CCCCC2C)c1C (stereo not drawn) | -15 | 20 | 41* | -1 | -5 | 0 | 14
CC(C)C[C@H](NC(=O)c1cc2cc(Cl)ccc2n1C)C(=O)N1CCC[C@H]1C(=O)O | 11 | -4 | 47* | · | -17 | -3 | 8
CC1CN(c2ccc([N+](=O)[O-])c(NCCOc3ccccc3)c2)CC(C)N1 (stereo not drawn) | 1 | 4 | 38* | · | -15 | 1 | 6
COc1cccc(-c2nnc(NC(=O)c3ccco3)s2)c1 | 9 | 19 | -233 | · | 30 | 17 | ·
O=C(c1ccco1)N1CCN(C2=NS(=O)(=O)c3ccccc32)CC1 | -4 | -26 | 19 | -4 | -34 | -4 | ·
O=C(NCc1ccccc1)c1ccccc1 | · | -10 | 62* | · | · | · | 18
CS(=O)(=O)NCc1csc(-c2ccccc2)n1 | 3 | -5 | 44* | -1 | 15 | -2 | -5
Cc1ccc(OCC(=O)NC2=NCCS2)cc1 | -10 | 7 | 26 | 6 | 9 | -11 | ·
CCOc1ccc(OCC(=O)Nc2ccc(S(=O)(=O)Nc3cc(C)nc(C)n3)cc2)cc1 | -5 | -9 | 42* | 14 | -11 | -2 | 5
O=C(COC(=O)c1ccccc1O)Nc1cccc2ccccc12 | 2 | 22 | -200 | · | -10 | 0 | ·
